# An excerpt weighted towards active compounds, which were near 4.7% of everything screened.
# FH mod: Identification of activators of human fumarate hydratase by quantitative high-throughput screening; Fumarate hydratase, mitochondrial (Homo sapiens), P07954; FH coupled MDH/diaphorase resazurin fluorescence, 15 min; Potency, µM (top dose mostly 79.9 µM), for inactives: at the top dose activity change, negative = inhibition, usual class: inhibitors; 54,000 compounds, 0.22% hits; AID 1347055, 2019; note: potency is the fitted concentration of half-maximal effect; % is set by controls: 0 for no effect and ±100 for the full control effect; the screen sought activators but most active calls are inhibition curves; nearly all actives have a fitted effect of over 45% in size
# NTMT1 inhibitor: NTMT1 methyltransferase inhibition. Q9BV86. 59,000 compounds, 2.5% hits. Potency, µM (highest dose often 114 µM), inactives show at the highest dose activity change, negative = inhibition, hits mostly inhibitors. NTMT1 MTase-Glo SAH luminescence, purified enzyme;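 note: potency is the fitted concentration of half-maximal effect; plate controls were DMSO vehicle for no effect and no enzyme for full effect; nearly all actives have a fitted effect of over 65% in size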
# Target sequence (Q9BV86 whole entry, looked up): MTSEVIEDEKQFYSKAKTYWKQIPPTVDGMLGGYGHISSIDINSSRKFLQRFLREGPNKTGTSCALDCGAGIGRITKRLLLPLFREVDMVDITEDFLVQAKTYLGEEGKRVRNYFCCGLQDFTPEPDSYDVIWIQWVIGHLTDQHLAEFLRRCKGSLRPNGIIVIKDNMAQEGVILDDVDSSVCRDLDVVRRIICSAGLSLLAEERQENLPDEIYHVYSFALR
# HTT prom inh: HTT promoter inhibition. 48,000 compounds, 0.93% hits. Potency, µM (titrated, usually from 57.5 µM), for inactives: at the top dose activity change, negative = inhibition, actives largely listed as inhibitors. HEK293 HTT promoter firefly luciferase reporter, 24 h. AID 1508623; note: potency is the fitted concentration of half-maximal effect; nearly all actives have a fitted effect of over 50% in size
#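 HEK293 luciferase promoter-reporter cells (2,500/well) plated 24 h, then compounds added at up to 57.5 uM final for 24 h at 37 °C. Firefly luminescence by Dual-Glo, normalized to vehicle (0%) and zero RLU (-100%).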
# HTT-AS act: activates huntingtin-antisense promoter activity | HEK293 HTT-AS promoter firefly luciferase reporter, 24 h; response scale: percent change from vehicle, -100% = no light | Potency, µM (titrated, usually from 57.5 µM), for inactives: at the highest dose activity change, positive = activation, usual class: activators | AID 1508624 | 48,000 compounds, 0.24% hits; note: potency is the fitted concentration of half-maximal effect; nearly all actives have a fitted effect of over 55% in size
#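 Quantitative HTS used concentration series of up to 57.5 uM final on HEK293 luciferase reporter cells, 24 h at 37 degrees C. Readout was Dual-Glo firefly luminescence.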
# GPR32 ag: activates human resolvin D1 receptor GPR32 | CHO-K1 GPR32 beta-arrestin PathHunter luminescence, 90 min; zero percent set by DMSO-only wells | 48,000 compounds, 2.5% hits | O75388 | activation, % at 76.9 µM;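 active = activation of at least 60% and not above a set upper limit, about 1 call in 100 departs from these limits; inconclusive = activation of 40% to 60%, or above that upper limit; inactive = activation under 40%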; note: 0% is about no effect
#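 Luminescent readout of beta-Gal complementation quantifies ligand-induced beta-arrestin association with GPR32 in CHO-K1 cells; 90 min compound incubation at 37 °C, detection 1 h at room temperature.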
# GALC G270D act: raises human GALC G270D mutant activity in cells | 145M-Twi-hGALC-G270D cells (Twitcher mouse brain line with human GALC G270D), HMU-beta-Gal fluorescence, 48 h | Potency, µM (titrated, usually from 57.5 µM), actives largely listed as activators | 45,000 compounds, 0.1% hits; note: potency is the fitted concentration of half-maximal effect; 0% is about no effect; nearly all actives have a fitted effect of over 65% in size
#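 Mutant human GALC (G270D), stably expressed in a Twitcher mouse brain cell line lacking endogenous GALC, is measured in live-treated cells via 6-hexadecanoylamino-4-methylumbelliferyl-β-galactoside hydrolysis (0.1 mM final, pH 5.2) with fluorescent detection.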
# CLK4 KinaseGlo: inhibits human CLK4 kinase in Kinase-Glo confirmation. shares compounds with NTMT1 inhibitor. recombinant Clk4, Kinase-Glo ATP luminescence, 4.5 h. Potency, µM (titrated, usually from 76.9 µM), for inactives: top-dose activity, negative = inhibition, most hits filed as inhibitors. 90 compounds, 90% hits. AID 493204
# Sfp qHTS opt: Sfp PPTase inhibition, chemistry optimization; Potency, µM (top dose mostly 114 µM), for the others: at the top dose activity change, negative = inhibition, hits mostly inhibitors; shares compounds with NTMT1 inhibitor; 230 compounds, 78% hits; purified Sfp PPTase enzyme activity, qHTS
# HM489 growth: B. subtilis HM489 growth inhibition. shares compounds with NTMT1 inhibitor. B. subtilis HM489 (acpS-) growth, BacTiter-Glo, 5 h. Potency, µM (titrated, usually from 114 µM), inactives show at the top dose activity change, negative = inhibition, hits mostly inhibitors. 220 compounds, 50% hits. AID 540353
# Sfp PPTase gel: inhibits B. subtilis Sfp PPTase in gel assay | 220 compounds, 54% hits | purified Sfp PPTase, gel-based product detection | shares compounds with NTMT1 inhibitor | Potency, µM (highest dose often 250 µM), for inactives: at the top dose activity change, negative = inhibition, hits mostly inhibitors | AID 540355
# Sfp inh gel: confirmation of Bacillus subtilis Sfp PPTase inhibitors; shares compounds with NTMT1 inhibitor; Potency, µM (series often up to 250 µM), for inactives: at the highest dose activity change, negative = inhibition, actives largely listed as inhibitors; AID 602362; purified Sfp PPTase, gel-based product detection; 45 compounds, 90% hits
# Sfp SAR2: Sfp phosphopantetheinyl transferase inhibition, SAR round 2; AID 602370; purified Sfp enzyme, PPTase activity, qHTS; 230 compounds, 87% hits; Potency, µM (titrated, usually from 57.1 µM), for the others: top-dose activity change, negative = inhibition, usual class: inhibitors; shares compounds with NTMT1 inhibitor
# hGST A1-1 inh: counter-screen for Sfp PPTase inhibitors: hGST A1-1 inhibition | shares compounds with NTMT1 inhibitor | AID 602391 | hGST A1-1 enzyme activity counter-screen, qHTS | Potency, µM (highest dose often 114 µM), inactives show at the highest dose activity change, negative = inhibition, hits mostly inhibitors | 55 tested, under 10 active
# HSD17B4 inh: HSD17B4 (human) inhibition, HPGD counter-screen. shares compounds with NTMT1 inhibitor. purified HSD17B4, estradiol/NAD+, NADH fluorescence. Potency, µM (series often up to 57.1 µM), without a hit: at the top dose activity change, negative = inhibition, most hits filed as inhibitors. 230 compounds, 10% hits
# ALDH1A1 inh: inhibits human ALDH1A1, off-target for HPGD inhibitors; shares compounds with NTMT1 inhibitor; recombinant ALDH1A1, NADH fluorescence, propionaldehyde/NAD+; Potency, µM (top dose mostly 57.1 µM), inactives show at the top dose activity change, negative = inhibition, usual class: inhibitors; 230 compounds, 93% hits; AID 743195
# Target sequence (P00352 whole entry, looked up): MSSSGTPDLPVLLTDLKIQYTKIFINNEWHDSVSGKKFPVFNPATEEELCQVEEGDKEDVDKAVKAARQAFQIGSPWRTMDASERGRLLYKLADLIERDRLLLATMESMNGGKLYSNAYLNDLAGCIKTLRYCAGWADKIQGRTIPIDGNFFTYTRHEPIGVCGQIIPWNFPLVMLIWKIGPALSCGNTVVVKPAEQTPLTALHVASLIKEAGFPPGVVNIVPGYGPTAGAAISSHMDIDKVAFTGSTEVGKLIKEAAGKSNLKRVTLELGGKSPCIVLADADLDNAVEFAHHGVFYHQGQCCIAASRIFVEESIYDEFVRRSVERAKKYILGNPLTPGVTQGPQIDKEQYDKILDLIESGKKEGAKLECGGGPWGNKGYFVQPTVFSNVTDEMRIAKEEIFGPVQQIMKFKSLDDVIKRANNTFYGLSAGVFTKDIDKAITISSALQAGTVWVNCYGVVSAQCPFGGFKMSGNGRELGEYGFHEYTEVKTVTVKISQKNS
# NNMT counter: human NNMT inhibition, NTMT1 counter-screen; shares compounds with NTMT1 inhibitor; Potency, µM (highest dose often 57.1 µM), inactives show at the top dose activity, negative = inhibition, usual class: inhibitors; NNMT MTase-Glo luminescence, SAH detection; 120 compounds, 10% hits
# An asterisk follows results filed as active; i = inactive; ? = inconclusive; . = no result given; [ ] = remark or other dose. Unless noted, calls come from the whole dose curve; as a rule, active = well fitted curve in the direction sought with a large enough effect; inconclusive = small, poorly fitted or top-dose-only effect, or another doubt; inactive = no such curve, though single readings can be large; an effect the other way counts as inactive or inconclusive.
SMILES,FH mod,NTMT1 inhibitor,HTT prom inh,HTT-AS act,GPR32 ag,GALC G270D act,Sfp qHTS opt,HM489 growth,Sfp PPTase gel,Sfp SAR2,HSD17B4 inh,ALDH1A1 inh,others
Cc1ccnc(NC(=S)N2CCN(c3cccc(C(F)(F)F)n3)CC2)c1,.,?,.,.,.,.,1.48µM*,29.6µM*,7.94µM*,0.73µM*,-25.6%,21.5µM*,
CC1(C)CCCC2(C)C1C(O)C=C(CO)C2(O)C(=O)O (stereo not given),-1.3%,1.4%[57.5 µM],.,.,.,.,.,.,.,.,.,.,
Cc1cccc(NC(=S)N2CCN(c3cccc(C(F)(F)F)c3)CC2)c1,.,.,.,.,.,.,4.0%,14.8%,0.9%,-19.8%,?,1.52µM*,
CC(=O)OC/C(=C/C(=O)O)CC[C@@H]1C(C=O)=CC[C@@H]2C(C)(C)CCC[C@@]12C,-0.7%[53.3 µM],-8.5%[29.8 µM],.,.,.,.,.,.,.,.,.,.,
Cc1cc(C)nc(NC(=S)N2CCN(Cc3cccc4ccccc34)CC2)c1,.,?,.,.,.,.,4.69µM*,?,10µM*,8.13µM*,-10.8%,21.5µM*,
O=C(c1ccc(-c2cnc3c(O)cccc3c2)cc1)N1CCNCC1,.,-11.9%,.,.,.,.,.,.,.,.,.,.,
COC(=O)c1ccnc(NC(=S)N2CCN(c3cccc(C(F)(F)F)c3)CC2)c1,.,.,.,.,.,.,26.4µM*,16.7µM*,39.8µM*,11.5µM*,17.1µM*,12.1µM*,
Cc1cc(C)nc(NC(=S)N2CC3CN(c4ccc(Cl)cc4C(F)(F)F)CC3C2)c1 (stereo not given),.,?,.,.,.,.,0.257µM*,.,.,0.73µM*,-27.3%,8.57µM*,hGST A1-1 inh=?
Cc1ccc(CN(C)c2ncnc3ccc(-c4ccc(CO)o4)cc23)o1,.,?,.,.,.,.,.,.,.,.,.,.,CLK4 KinaseGlo=0.0654µM*
COc1cccc(CN(C(=O)c2oc3ccccc3c2C)C2CCS(=O)(=O)C2)c1 (stereo not given),-2.4%,-2.1%,-1.7%,-7.6%,-23.2,i,.,.,.,.,.,.,
Cc1cc(C)nc(NC(=S)N2CCN(c3ccc(C(=O)O)cc3)CC2)c1,.,?,.,.,.,.,9.37µM*,-0.8%,-56.0%,3.24µM*,?,21.5µM*,
O=C1OC(COc2ccccc2[N+](=O)[O-])CC1Cc1ccccc1 (stereo not given),.,4.8%,.,.,.,.,.,.,.,.,.,.,
Cc1cc(C)nc(NC(=S)N2CCN(c3nccc4ccccc34)CC2)c1,.,?,.,.,.,.,2.64µM*,?,-63.1%,9.13µM*,-22.8%,9.61µM*,
C[N+](C)([O-])CCNc1ccc(NCC[N+](C)(C)[O-])c2c1C(=O)c1c(O)ccc(O)c1C2=O,-9.4%[53.3 µM],?,-6.3%,-23.8%,.,.,.,.,.,.,.,.,
Cc1ccsc1CN(C)c1ncnc2ccc(-c3ccc(COC(=O)N(C)C)o3)cc12,.,.,.,.,.,.,.,.,.,.,.,.,CLK4 KinaseGlo=1.46µM*
Cc1ccc(CNC(=O)Cn2cc(C(=O)c3ccc(F)cc3)c(=O)c3ccc(C)nc32)cc1,6.1%,0.1%,-5.7%,-15.1%,3.6,i,.,.,.,.,.,.,
CN1C[C@@H]2c3ccccc3Oc3ccc(Cl)cc3[C@H]2C1,.,-2.4%,.,.,.,.,.,.,.,.,.,.,
Cc1ccc2scc(N3CCN(c4cccc(C(F)(F)F)c4)CC3)c(=O)c2c1,7.6%,-6.3%,2.0%,7.3%,-23.2,i,.,.,.,.,.,.,

# Screens (PubChem BioAssay)
